# Screening data: PubChem, National Center for Advancing Translational Sciences (NCATS)
# LmPK inh: inhibitors of Leishmania mexicana pyruvate kinase; Potency, µM (series often up to 57.5 µM), for the others: top-dose activity change, negative = inhibition, usual class: inhibitors; purified LmPK, Kinase-Glo ATP luminescence, 1 h; 290,000 compounds, 0.37% hits; Q27686; further: potency means the concentration at half of the fitted maximal effect; on the % scale 0 is the no-effect control and ±100 the full control effect
#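 Purified LmPK (0.1 nM) converted ADP (0.1 mM) to ATP with PEP (0.5 mM) in imidazole buffer pH 7.2 with KCl and MgCl2, 1 h at room temperature. ATP was read by Kinase-Glo luminescence; data normalized to uninhibited and no-enzyme controls.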
# Giardia FBPA inh: blocks Giardia fructose-bisphosphate aldolase activity. A8B2U2. purified Giardia FBPA. 290,000 compounds, 0.71% hits. Potency, µM (titrated, usually from 59.6 µM), inactives show at the highest dose activity, negative = inhibition, usual class: inhibitors; further: potency means the concentration at half of the fitted maximal effect; on the % scale 0 is the no-effect control and ±100 the full control effect; nearly all actives have a fitted effect of over 55% in size
# Target sequence (A8B2U2 whole entry, looked up): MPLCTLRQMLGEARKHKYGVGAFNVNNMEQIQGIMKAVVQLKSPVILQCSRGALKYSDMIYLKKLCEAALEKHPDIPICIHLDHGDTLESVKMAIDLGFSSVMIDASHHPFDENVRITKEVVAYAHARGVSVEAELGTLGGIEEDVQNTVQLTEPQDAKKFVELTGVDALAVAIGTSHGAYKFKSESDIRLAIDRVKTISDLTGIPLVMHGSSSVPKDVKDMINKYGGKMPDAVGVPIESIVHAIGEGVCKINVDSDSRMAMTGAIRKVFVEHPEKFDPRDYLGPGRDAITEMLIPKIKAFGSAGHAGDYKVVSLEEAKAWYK
#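 40 nM FBPA preincubated 10 min at RT with compound (up to 57.5 uM final), then substrate plus GAPDH/TPI/NAD/arsenate coupling and diaphorase/resazurin added. Fluorescence read after 20 min at RT, 525/598 nm.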
# Shiga toxin inh: blocks Shiga toxin action in Vero cells. Vero cells, Shiga toxin protein synthesis inhibition reporter. 290,000 compounds, 9.2% hits. inhibition, % at 38.7 µM; in the data active means inhibition mostly above about 28%, no sharp cut-off; inactive means mostly below about 43%; further: 0% is about no effect
# Cycloheximide cs: affects cycloheximide protein synthesis inhibition readout, counter-screen; 300,000 compounds, 12% hits; max response, %; AID 2314; cell reporter, cycloheximide protein synthesis inhibition counterscreen; in the data active means max response mostly above about 13%, no sharp cut-off; inactive means mostly below about 14%; further: read at 38.3 µM for the half of the compounds with a filed dose; 0% is about no effect
# Sm TGR block: S. mansoni TGR enzyme inhibition | purified TGR, DTNB reduction, TNB absorbance 405 nm | 360,000 compounds, 3% hits | Potency, µM (doses to about 114 µM), inactives show top-dose activity change, negative = inhibition, usual class: inhibitors; further: potency means the concentration at half of the fitted maximal effect; on the % scale 0 is the no-effect control and ±100 the full control effect; nearly all actives have a fitted effect of over 60% in size
#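 TGR 20 nM + NADPH 100 uM (dispensed conc.), cpd preinc 15 min RT; start with NADPH (500 uM addition) then DTNB (15 mM addition). Kinetic TNB absorbance, 405 nm filter. Four-parameter Hill fit across titration.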
# Tb PYK inh: T. brucei pyruvate kinase inhibition; Q57TT1; TbPYK enzyme, Kinase-Glo Plus ATP luminescence, 45 min; Potency, µM (titrated, usually from 76.8 µM), inactives show top-dose activity, negative = inhibition, actives largely listed as inhibitors; 410,000 compounds, 0.12% hits; AID 624173; further: potency means the concentration at half of the fitted maximal effect; on the % scale 0 is the no-effect control and ±100 the full control effect; nearly all actives have a fitted effect of over 50% in size
#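 Glycolytic pyruvate kinase of T. brucei was incubated with substrate, test compound and 130 uM ADP for 45 minutes at room temperature. Luminescent Kinase-Glo Plus signal was measured after 10 minutes.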
# Numbers without * were called inactive; ? = inconclusive; . = not tested or not shown; + = active, no number; [ ] = another dose, or the depositor's remark. Many of the other results were omitted from the sample, so hits are more common in it than they were. Unless noted, the call rests on the fitted dose curve; in most records, active means well fitted curve in the direction sought with a large enough effect; inconclusive means small, poorly fitted or top-dose-only effect, or another doubt; inactive means no such curve, though single readings can be large; an effect the other way counts as inactive or inconclusive.
SMILES,LmPK inh,Giardia FBPA inh,Shiga toxin inh,Cycloheximide cs,Sm TGR block,Tb PYK inh
Cc1cc(Cl)c2oc(C(=O)NCC(C)(C)N3CCOCC3)c(C)c2c1,7%,6%,37,18*,-2%,-3%
CCCCN(C)c1nc(-c2ccco2)c2c(c1C#N)CC(C)(C)OC2,0%,-14%,15,-4,2.8µM*,?
C/C(=N/NC(=O)c1ccco1)c1cccnc1,-11%,1%,29,26,-1%,-16%
COc1cccc(-c2nc(-c3ccc4c(c3)-c3ccccc3S4(=O)=O)c(-c3ccccc3)[nH]2)c1OC,-5%,1%,10,-4,?,-1%
O=C(NCCCc1ccccc1)Nc1ccccc1,-5%,-1%,35,19,-10%,-5%
O=C(CC(Cc1ccccc1)c1ccco1)NCc1ccco1 (configuration not stated),11%,3%,19,11,?,1%
CCN(c1ccccc1)S(=O)(=O)c1ccc(NC(=O)c2nc(SC(C)C)ncc2Cl)cc1,.,.,.,.,8%,-1%
O=C(CSc1nnc(NCc2ccccc2)s1)c1ccco1,-7%,-5%,78*,16,0%,-11%
CCc1nnc(NC(=O)CSc2nnc(-c3ccco3)o2)s1,-4%[11.5 µM],?,-16,-4,0%,-3%
COc1cc(CNCC(O)c2ccccc2)ccc1OCc1ccc(Cl)nc1 (configuration not stated),1%,-3%,30,17*,-21%,4%
O=Cc1ccc(O)cc1O,-11%,4%,-4,1,-20%,-7%
C/C(=N\Nc1nccnc1Cl)c1ccc(F)cc1,?,?,85*,33*,52%,-2%
COc1cc(-c2cc(C(=O)Nc3nc4ccccc4s3)c3ccccc3n2)cc(OC)c1OC,-2%,3%,3,18*,-2%,0%
CN1C(=C2C(=O)OC(C)(C)OC2=O)Sc2ccccc21,-7%,5%,117*,44*,9%,0%
Cc1ccc(NC(=S)NNC(=O)c2nnn(-c3ccccc3)c2C)cc1,1%,?,59*,37*,-1%,?
Cc1cccc2sc(NC(=O)c3ccc(OCC4CCCO4)cc3)nc12 (configuration not stated),-11%,-5%,100*,46*,.,3%
CC(=O)c1cccc(NS(=O)(=O)c2ccc(N/C=C/C(=O)c3ccc(F)cc3)cc2)c1,5%,-3%,110*,46*,-3%,1%
Cc1cccc(C)c1OCc1cc(C(=O)N2CCN(c3ccccn3)CC2)no1,-11%,.,46*,44*,4%,-3%
CC(=O)OCC1=C(C(=O)O)N2C(=O)[C@@H](N)[C@@H]2SC1,.,?,.,.,.,-7%[33.2 µM]
O=S(=O)(c1c(F)cccc1F)N1CCN(Cc2c(O)ccc3ccccc23)CC1,.,.,.,.,2.2µM*,0%
S=C(NCc1ccco1)N1CCN(Cc2ccco2)CC1,-7%,?,-16,-3,-9%,10%
O=C(c1ccc(CS(=O)c2ccccc2Cl)o1)N1CCCCCC1 (configuration not stated),-8%,.,36,8,40µM*,-5%
Fc1ccccc1-c1nc(-c2ccc(Cl)cc2)no1,.,.,.,.,.,-1%
Cc1ccc2c(c1)c(N=Nc1cccc(C(=O)O)c1)c(O)n2C,9%,?,60*,16*,-4%,-2%
COc1ccc2c(c1)CC/C2=N\OC(=O)c1ccccc1C,-2%,0%,135*,50*,-5%,3%
SMILES,LmPK inh,Giardia FBPA inh,Shiga toxin inh,Cycloheximide cs,Sm TGR block,Tb PYK inh
COCCNC(=O)C1(C)CCCN(Cc2ccc(OC)cc2)C1 (configuration not stated),.,.,.,.,.,7%
Cc1csc(C(=O)O)c1NC(=O)c1ccc(F)cc1,1%,4%,-2,-2,89µM*,4%
CC[C@](N)(CCC(=O)O)C(=O)O,.,-11%,.,.,.,.
O=C(Nc1ccccc1)c1ccccc1N=Cc1ccccc1O,-2%,-13%,+,47*,-6%,-18%
N#Cc1ccccc1OCC(=O)N1CCN(S(=O)(=O)c2ccc(Cl)cc2)CC1,.,.,.,.,0%,6%
CCCSc1nsc(SCCC)c1C#N,1%,2%,46*,22*,-25%,5%
Cc1c(Cl)cccc1NC(=O)NN1CCN(C)CC1,6%,-5%,15,10,-25%,4%
CC(C)Oc1cccc(C2CC(=O)Nc3cc4c(cc32)OCO4)c1 (configuration not stated),.,.,.,.,3%,3%
N/C(=N\OC(=O)Cc1ccccc1)c1cccc(Br)c1,-1%,1%,48*,11,2%,-9%
CCCCCC#CCC#CCC#CCC#CCCCC(=O)O,1%,-17%,-8,-2,20µM*,.
COc1cc(/C=C2\C(=O)NC(=O)N(c3ccc(C)cc3)C2=O)cc(OC)c1O,-3%,?,-5,-5,?,?
COc1cccc(C(=O)Nc2ccc(NC(=O)C3CCCCC3)nc2)c1,0%,6%,22,1,1%,0%
Cc1cc(C)c(/C=C/c2onc(C)c2S(=O)(=O)N2CCC(C(=O)NCc3ccco3)CC2)c(C)c1,.,.,.,.,-2%,-2%
COC(=O)c1cc2c(s1)-c1ccccc1OC2,-3%,2%,64*,28*,-23%,-4%
Cc1cc(C(=O)Nc2ccc(Cl)cc2)on1,0%,-4%,58*,23*,3%,-1%
CCc1ccc(NC(=O)CC2C(=O)N(c3ccc(OC)cc3)C(=O)N2Cc2ccc(OC)cc2)cc1 (configuration not stated),.,.,.,.,-8%,-3%
O=C(COC(=O)c1ccc(Br)cc1)NCCc1ccccc1,2%,4%,12,-3,-7%,1%
COc1ccc(CCNC(=O)CSc2cn(CCNC(=O)c3cccc(C(F)(F)F)c3)c3ccccc23)cc1OC,.,.,.,.,2%,-3%
CCOc1ccc2nc(NC(=O)c3cc(=O)c4ccc(C)cc4o3)sc2c1,.,.,.,.,9%,-7%
COc1ccc2nc(SCC(=O)C(C)(C)C)[nH]c2c1,6%,-17%,65*,43*,0%,-7%
CCOC(=O)Nc1ccc2c(C)cc(=O)oc2c1,-13%,-8%,60*,30*,-20%,-4%
O=C(Nc1ccc(-n2cnnn2)cc1)c1cccc(S(=O)(=O)N2CCCC2)c1,.,.,.,.,10%,-5%
